Results as given in PubChem BioAssay (EPA / NIEHS).
Results filed as inconclusive are left out. Activity calls are given as the source filed them. Rule for the calls, unless noted: active = hit-call score of the fitted dose curve at least 0.9, where 1 is the maximum; inactive = score below 0.9.

How the values were obtained:
[1] = CCTE_Shafer_MEA_dev_spike_duration_mean: CCTE's Neural Network Formation Assay for Mean Spike Duration, Shafer Lab (AID 2284051);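 note: mean network spike duration pooled as area under curve over DIV 5 to 12 recordings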
Method in brief: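 Rat cortical primary cultures, 48-well MEA (16 electrodes/well); compound from plating, renewed DIV 5, 9. Network spike duration (AxIS adaptive detector) recorded DIV 5/7/9/12, combined as trapezoidal AUC; loss direction vs DMSO.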

[2] = CCTE_Shafer_MEA_dev_network_spike_duration_std: CCTE's Neural Network Formation Assay for Standard Deviation of Network Spike Duration, Shafer Lab (AID 2284052);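 note: area under curve of spike duration SD across recording days 5 to 12; hits are decreases in network spike duration SD versus DMSO vehicle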
Method in brief: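 Rat cortical cultures, 1.5 x 10^5 cells/well, exposed continuously from plating to DIV 12 with media/compound renewal at DIV 5, 9. Spontaneous activity recorded DIV 5/7/9/12, AxIS adaptive spike detector; AUC across days; negative direction vs DMSO.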

[3] = CCTE_Shafer_MEA_dev_per_network_spike_spike_number_mean: CCTE's Neural Network Formation Assay for Mean Number of Spikes in a Network Spike, Shafer Lab (AID 2284053)
Method in brief: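 Rat cortical primary cultures on 48-well MEA; compound from day 0, re-dosed with full media change DIV 5, 9. Recorded DIV 5, 7, 9, 12; spikes in 0.05 s window at network-spike peak ÷ total network spikes; AUC; loss vs DMSO.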

[4] = CCTE_Shafer_MEA_dev_per_network_spike_spike_percent: CCTE's Neural Network Formation Assay for Percent of Spikes in a Network Spike, Shafer Lab (AID 2284054)
Method in brief: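 Metric: fraction of spikes falling in a 0.05 s window at network-spike peaks. Recordings were made on days 5, 7, 9 and 12 and collapsed by trapezoidal AUC. Cultures were rat cortical neurons on MEA plates, dosed continuously from plating, re-dosed at media changes.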

[5] = CCTE_Shafer_MEA_dev_LDH: CCTE's Lactate Dehydrogenase Assay for Cytotoxicity in the Neural Network Formation Assay, Shafer Lab (AID 2284068; active = hit-call score of the fitted dose curve at least 0.9, where 1 is the maximum;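 note: exposure for twelve days from plating with re-dosing on DIV 5 and 9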)
Method in brief: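 Rat cortical primary neurons, MEA culture; dosing day 0–12, full medium plus compound exchange DIV 5, 9. Read-out: LDH enzyme activity, spectrophotometric. DMSO = negative control/baseline; signal loss → cytotoxicity.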

[6] = CCTE_Shafer_MEA_dev_AB: CCTE's Alamar Blue Assay for Cytotoxicity in the Neural Network Formation Assay, Shafer Lab (AID 2284083; active = hit-call score of the fitted dose curve at least 0.9, where 1 is the maximum;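 note: resazurin reduction fluorescence as viability of cultured neurons; twelve days of exposure from plating with re-dosing on DIV 5 and 9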)
Method in brief: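 Rat cortical primary cultures, 1.5 x 10^5 cells/well on MEA; continuous compound exposure over 12 days of network development, re-dosed with full medium change DIV 5 and 9. Alamar Blue fluorescence; loss of signal = cytotoxicity vs DMSO baseline.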

[7] = CCTE_Shafer_MEA_acute_LDH: CCTE's Lactate Dehydrogenase Assay for Cytotoxicity in the Neural Acute Assay, Shafer Lab (AID 2284086; active = hit-call score of the fitted dose curve at least 0.9, where 1 is the maximum;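 note: active means LDH release rises above DMSO vehicle level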)
Method in brief: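 Cytotoxicity readout: spectrophotometric LDH activity in supernatant of rat primary cortical neurons, post-plating day 13 or 15, sampled after 40 min compound exposure; signal gain relative to DMSO baseline.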

[8] = CCTE_Shafer_MEA_dev_mutual_information_norm: CCTE's Neural Network Formation Assay for Mutual Information Normalization, Shafer Lab (AID 2284091)
Method in brief: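 Shared information across electrodes, tracked on days 5, 7, 9 and 12 of network development and collapsed as trapezoidal area under the curve. Rat cortical cultures were treated continuously from plating, with treatment renewed at feeds on DIV 5 and 9; DMSO baseline, negative-direction fit.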

[9] = CCTE_Shafer_MEA_dev_correlation_coefficient_mean: CCTE's Neural Network Formation Assay for Mean Correlation Coefficient, Shafer Lab (AID 2284093)
Method in brief: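 Rat cortical cultures, 1.5 x 10^5 cells/well, dosed from day 0 for 12 days. Spontaneous spikes recorded DIV 5/7/9/12; electrode-pair correlation coefficients averaged, AUC taken. Fit in loss direction vs DMSO.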

[10] = CCTE_Mundy_HCI_Cortical_Synap_Neur_Matur_NeuriteSpotCountPerNeuriteLength: CCTE's Synaptogenesis and Neurite Maturation Assay in rat cortical cells for Neurite Spot Count per Neurite Length, Mundy Lab (AID 2284210)
Method in brief: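 Synaptophysin spots per unit neurite length, measured by automated imaging of MAP2/synaptophysin/Hoechst-stained neurons. Cultures from rat cortex received chemical at DIV 7 with media change through DIV 12; glial growth arrested by AraC at DIV 5; DMSO baseline.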

[11] = CCTE_Mundy_HCI_Cortical_Synap_Neur_Matur_BPCount: CCTE's Synaptogenesis and Neurite Maturation Assay in rat cortical cells for Branch Point Count, Mundy Lab (AID 2284211)
Method in brief: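 In this multiplexed morphology assay, cortical cells from rat receive chemicals at DIV 7 and are fixed at DIV 12, then immunostained and imaged; branch points are counted, with DMSO as baseline.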

[12] = CCTE_Mundy_HCI_Cortical_NOG_NeuriteCount: CCTE's Neurite Outgrowth Assay in rat cortical cells for Neurite Count, Mundy Lab (AID 2284212);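 note: cells fixed about two days after chemical exposure began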
Method in brief: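 Rat cortical primary cells; compound added 2 h post-plating, 1/10 dilution of working solution. Anti-betaIII-tubulin/AF488 ICC; ArrayScan neurite count vs DMSO.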

[13] = CCTE_Mundy_HCI_Cortical_NOG_NeuriteLength: CCTE's Neurite Outgrowth Assay in rat cortical cells for Neurite Length, Mundy Lab (AID 2284213)
Method in brief: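 First, rat primary cortical cells were plated and, 2 h later, given test chemical as a 1/10 dilution. Finally, βIII-tubulin immunostaining enabled automated imaging of neurite length.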

[14] = CCTE_Mundy_HCI_Cortical_Synap_Neur_Matur_NeuriteLength: CCTE's Synaptogenesis and Neurite Maturation Assay in rat cortical cells for Neurite Length, Mundy Lab (AID 2284214)
Method in brief: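 DMSO-normalised neurite length, from high-content imaging of anti-MAP2-stained rat cortical cells fixed at DIV 12. Glia were suppressed with AraC (DIV 5) before chemical exposure from DIV 7.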

[15] = CCTE_Mundy_HCI_Cortical_Synap_Neur_Matur_SynapseCount: CCTE's Synaptogenesis and Neurite Maturation Assay in rat cortical cells for Synapse Count, Mundy Lab (AID 2284218)
Method in brief: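 Endpoint: synapses/neuron by HCI (synaptophysin puncta on MAP2-labelled neurites, Hoechst nuclei). Rat primary cortical cells, AraC DIV 5, dosed DIV 7, fixed DIV 12; DMSO negative control.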

[16] = CCTE_Mundy_HCI_Cortical_Synap_Neur_Matur_NeuriteCount: CCTE's Synaptogenesis and Neurite Maturation Assay in rat cortical cells for Neurite Count, Mundy Lab (AID 2284222);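 note: exposure from day 7 to day 12 in vitro with readout at day 12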
Method in brief: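 Primary rat cortical cells were plated, treated with AraC at DIV 5, then exposed to chemicals from DIV 7 through DIV 12. After fixation and immunostaining for MAP2 and synaptophysin, imaging quantified neurites, with DMSO as the negative control.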

[17] = CCTE_Mundy_HCI_Cortical_Synap_Neur_Matur_CellBodySpotCount: CCTE's Synaptogenesis and Neurite Maturation Assay in rat cortical cells for Cell Body Spot Count, Mundy Lab (AID 2284223)
Method in brief: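 Primary rat cortical cultures, AraC added at DIV 5; dosed DIV 7 through DIV 12 […]. Fixed, stained for MAP2 and synaptophysin with Hoechst; cell body-associated synaptophysin puncta per neuron counted by high-content imaging, loss vs DMSO.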

[18] = CCTE_Mundy_HCI_Cortical_NOG_BPCount: CCTE's Neurite Outgrowth Assay in rat cortical cells for Branch Point Count, Mundy Lab (AID 2284237)
Method in brief: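 Measured 50.33 h after dosing, this morphology endpoint uses rat primary cortical cultures labelled for betaIII-tubulin. Branch points are quantified by high-content imaging, with DMSO as negative control and baseline.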

[19] = CCTE_Mundy_HCI_hNP1_Casp3_7: CCTE's Caspase-Glo 3/7 Assay in human neuroprogenitor cells for Apoptosis, Mundy Lab (AID 2284240)
Method in brief: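 Apoptosis is scored by activated caspase-3/7 luminescence in WA09-derived neural progenitor cells, measured 26.5 h after chemical dosing. Values represent gain of signal relative to DMSO vehicle.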

[20] = CCTE_Mundy_HCI_Cortical_Synap_Neur_Matur_NeuronCount: CCTE's Synaptogenesis and Neurite Maturation Assay in rat cortical cells for Neuron Count, Mundy Lab (AID 2284242; active = hit-call score of the fitted dose curve at least 0.9, where 1 is the maximum)
Method in brief: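 Measured at DIV 12: fluorescently labelled neurons (Hoechst nuclei, MAP2) in rat primary cortical cultures, counted by high-content imaging. AraC suppressed glia from DIV 5; DMSO served as negative control.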

[21] = CCTE_Mundy_HCI_iCellGluta_NOG_NeuronCount: CCTE's Neurite Outgrowth Assay in iCellGluta cells for Neuron Count, Mundy Lab (AID 2284340; active = hit-call score of the fitted dose curve at least 0.9, where 1 is the maximum;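 note: cells fixed about 48 h after compound addition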)
Method in brief: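 Neuron count read by automated high-content imaging of Hoechst 33342 and betaIII-tubulin/Alexa Fluor-488 labelling in human iPSC glutamatergic neurons. Activity fitted relative to DMSO.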

[22] = CCTE_Mundy_HCI_iCellGluta_NOG_NeuriteCount: CCTE's Neurite Outgrowth Assay in iCellGluta cells for Neurite Count, Mundy Lab (AID 2284342; active = hit-call score of the fitted dose curve at least 0.9, where 1 is the maximum;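 note: chemical exposure about 48 hours starting 2 hours after plating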)

Measured: outcome

C#CCN(C)[C@H](C)Cc1ccccc1
inactive: all assays above
